Reference: PubChem BioAssay (NCI)
Compounds without any hit were thinned out: in the full panel of roughly 79,000, 15% have a hit. The source made the active and inactive calls. No stated cut-off is given here; in the data, active means growth inhibition above about 70%; inactive means the rest.

Experiments:
[1] = NCI Yeast Anticancer Drug Screen. Data for the rad50 strain (AID 155);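 further: 0% = growth of vehicle-only cultures of the same strain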; details: S. cerevisiae rad50 strain growth inhibition, active compounds read high
Procedure, shortened: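 A DNA repair-deficient yeast mutant serves as the test organism; compound-induced growth inhibition is calculated against vehicle-treated cells.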

[2] = NCI Yeast Anticancer Drug Screen. Data for the mec2-1 strain (AID 157); details: S. cerevisiae mec2-1 strain, active compounds read high
Procedure, shortened: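 Vehicle-treated cultures served as reference for growth inhibition of compound-exposed mec2-1 yeast.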

[3] = NCI Yeast Anticancer Drug Screen. Data for the sgs1 mgt1 strain (AID 161);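 further: 0% = growth of cultures given vehicle only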; details: S. cerevisiae sgs1 mgt1 strain, active compounds read high
Procedure, shortened: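 Genetically altered yeast, compound exposure, growth inhibition relative to vehicle.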

[4] = NCI Yeast Anticancer Drug Screen. Data for the cln2 rad14 strain (AID 165);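 further: 0% = growth equal to vehicle treated cultures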; details: S. cerevisiae cln2 rad14 strain, active compounds read high
Procedure, shortened: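 Each compound was tested on cln2 rad14 yeast. Inhibition of growth was calculated against vehicle-exposed controls.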

[5] = NCI Yeast Anticancer Drug Screen. Data for the bub3 strain (AID 167); details: S. cerevisiae bub3 mutant strain, active compounds read high
Procedure, shortened: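 Inhibition values come from growth of compound-treated mutant yeast normalised to vehicle-treated controls.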

[6] = NCI Yeast Anticancer Drug Screen. Data for the mlh1 rad18 strain (AID 175); details: S. cerevisiae mlh1 rad18 strain growth inhibition, active compounds read high
Procedure, shortened: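 Vehicle-treated cultures served as the reference for growth inhibition in a yeast strain carrying DNA damage repair alterations exposed to each compound.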

[7] = at 5.0 µM (retest, dose inferred, filed as 0.5)
[8] = at 50.0 µM (retest, dose inferred, filed as 5.0)

Measured: growth inhibition

CN(C)c1ccc(C2N(Cc3ccc(N(CCCl)CCCl)cc3Cl)CCCN2Cc2ccc(N(CCCl)CCCl)cc2Cl)cc1
active: [1]; [8] 97% | [1]; at 50.0 µM 93.5% | [2]; [8] 98% | [2]; at 50.0 µM 90.9% | [3]; [8] 98% | [3]; at 50.0 µM 99% | [4]; [8] 97% | [5]; [8] 97% | [5]; at 50.0 µM 93.8% | [6]; [8] 98% | [6]; at 50.0 µM 95.2%
inactive: [1]; [7] 1% | [2]; [7] -12% | [3]; [7] 1% | [4]; [7] 1% | [4]; at 50.0 µM 15.8% | [5]; [7] -1% | [6]; [7] 6%

[O]=[Sb][c]1ccc(Cl)cc1
active: [1]; at 50.0 µM 96.7% | [2]; at 50.0 µM 85.5% | [3]; at 50.0 µM 99.1% | [5]; at 50.0 µM 87.7% | [6]; at 50.0 µM 93.3%
inactive: [1]; [7] 5% | [1]; [8] 42% | [2]; [7] 3% | [2]; [8] 36% | [3]; [7] 1% | [3]; [8] 56% | [4]; [7] 0% | [4]; [8] 19% | [4]; at 50.0 µM 54.3% | [5]; [7] 4% | [5]; [8] 48% | [6]; [7] 3% | [6]; [8] 35%

COc1cc[c]([Sb]([Br])([CH]=C(C)C)([CH]=C(C)C)[CH]=C(C)C)cc1
inactive: [1]; [7] -1% | [1]; [8] 67% | [2]; [7] -5% | [3]; [7] -1% | [3]; [8] 62% | [3]; at 50.0 µM 35% | [4]; [7] -12% | [4]; [8] 54% | [4]; at 50.0 µM 49.2% | [5]; [7] -9% | [6]; [7] -6%
active: [1]; at 50.0 µM 80.8% | [2]; [8] 85% | [2]; at 50.0 µM 76.5% | [5]; [8] 72% | [5]; at 50.0 µM 80.3% | [6]; [8] 73% | [6]; at 50.0 µM 72.8%

CC[N-]c1nnnn1CC.[Au+].c1ccc([PH+](c2ccccc2)c2ccccc2)cc1
active: [1]; [7] 99% | [1]; [8] 98% | [1]; at 50.0 µM 97.8% | [2]; [7] 99% | [2]; [8] 98% | [2]; at 50.0 µM 98.4% | [3]; [7] 99% | [3]; [8] 98% | [3]; at 50.0 µM 97.7% | [4]; [7] 97% | [4]; [8] 96% | [4]; at 50.0 µM 97.2% | [5]; [7] 99% | [5]; [8] 98% | [5]; at 50.0 µM 97.8% | [6]; [7] 99% | [6]; [8] 97% | [6]; at 50.0 µM 97.2%
